Test system: CLZ3 (HCA2 human fibroblast dual HR-NHEJ reporter)
Test: NHEJ repair efficiency (GFP+ cells) relative to control (log10 fold); higher = more non-homologous end joining
Conditions: 5 µM; doxycycline 0.5 ug/mL
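Further: compound given one day ahead of doxycycline, which switches on I-SceI endonuclease to cut the chromosomally integrated reporter and create DSBs.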

Row | SMILES | NHEJ repair efficiency (log10)
1 | C/C=C(\C)C(=O)OC1c2c(ccc3ccc(=O)oc23)OC(C)(C)C1OC(=O)/C(C)=C/C (centres undefined) [Praeruptorin B] | -0.0992
2 | Cc1cc(O)cc(O[C@@H]2O[C@H](CO)[C@@H](O)[C@H](O)[C@H]2O)c1 [Orcinol Glucoside] | 0.0229
3 | COc1cc(OC)c2ccc(=O)oc2c1 [5,7-Dimethoxycoumarin] | 0.0653
4 | C=C1C[C@@]23CC[C@H]4[C@@](C)(CCC[C@@]4(C)C(=O)O[C@@H]4O[C@H](CO)[C@@H](O)[C@H](O)[C@H]4O)[C@@H]2CC[C@]1(O[C@@H]1O[C@H](CO)[C@@H](O)[C@H](O)[C@H]1O[C@@H]1O[C@H](CO)[C@@H](O)[C@H](O)[C@H]1O)C3 [Stevioside] | 0.149
5 | COc1cc2c(c(O)c1OC)-c1c(cc(OC)c(OC)c1OC)C[C@@H](C)[C@@H](C)C2 [Schisanhenol] | -0.161
6 | CC1(C)CC[C@]2(C(=O)O)CC[C@]3(C)C(=CC[C@@H]4[C@@]5(C)C[C@@H](O)[C@H](O)C(C)(C)[C@@H]5CC[C@]43C)[C@@H]2C1 [Maslinic Acid] | -0.0568
7 | C[C@@H]1O[C@@H](Oc2c(-c3ccc(O)c(O)c3)oc3cc(O)cc(O)c3c2=O)[C@H](O)[C@H](O)[C@H]1O [Quercitrin] | -0.0507
8 | O=C(O)/C=C/c1ccc(O)c(O)c1 [Caffeic Acid] | 0.0711
9 | O=C(O)c1cc(O)c2c(c1)[C@H]([C@H]1c3cc(CO)cc(O)c3C(=O)c3c(O[C@@H]4O[C@H](CO)[C@@H](O)[C@H](O)[C@H]4O)cccc31)c1cccc(O[C@@H]3O[C@H](CO)[C@@H](O)[C@H](O)[C@H]3O)c1C2=O [Sennoside C] | -0.0248

— the supplement of paper PMC7380943
